The values below come from PubChem BioAssay AID504452 (The Scripps Research Institute Molecular Screening Center, 2011).

The structures appear in SMILES notation. Calls of active or inactive are those of the source. No stated cut-off is given here; in the data, active means activation above about 85%; inactive means the rest.

The target of this test is Peroxisome proliferator-activated receptor gamma (Homo sapiens) (UniProt P37231). The test can be described thus: partial agonism at human PPARgamma receptor – cell-based, luciferase reporter, luminescence, primary screen (AID 504452).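 Further: Cos-1 cells carrying PPARgamma and a response element luciferase reporter.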 As to conditions: cell-based PPARg luciferase reporter, at 5 µM, stronger effect = higher value; activation (% of full agonist control): measured here: relative to full agonist control.
Peroxisome proliferator-activated receptor gamma (Homo sapiens), sequence (P37231 whole entry, looked up): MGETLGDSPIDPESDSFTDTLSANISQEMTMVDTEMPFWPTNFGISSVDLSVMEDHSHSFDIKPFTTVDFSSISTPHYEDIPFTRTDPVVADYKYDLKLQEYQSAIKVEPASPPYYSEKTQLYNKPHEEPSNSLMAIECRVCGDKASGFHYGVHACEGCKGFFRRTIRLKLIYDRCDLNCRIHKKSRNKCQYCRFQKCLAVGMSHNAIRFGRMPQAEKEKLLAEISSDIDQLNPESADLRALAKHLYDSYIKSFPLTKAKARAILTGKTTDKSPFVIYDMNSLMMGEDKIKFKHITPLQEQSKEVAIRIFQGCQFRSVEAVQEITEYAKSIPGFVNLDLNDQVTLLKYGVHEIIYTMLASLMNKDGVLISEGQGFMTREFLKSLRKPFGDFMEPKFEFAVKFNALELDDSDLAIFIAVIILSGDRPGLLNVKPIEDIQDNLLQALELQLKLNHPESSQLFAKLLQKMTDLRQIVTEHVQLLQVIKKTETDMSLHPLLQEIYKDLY

With `O=C(O)CCC(=O)N1CCc2cc(S(=O)(=O)NCCc3ccc(Cl)cc3)ccc21`, the activation (% of full agonist control) was found to be 35.9% and the activation (% of partial agonist control) is 79.6% (inactive).

Turning to `O=C(CCCCCNC(=O)N1CCn2c1nc1ccccc12)N[C@H](Cc1ccccc1)C(=O)O`, the activation (% of full agonist control) stood at 27.3% and the activation (% of partial agonist control) was 60.5% (inactive).

Turning to `COc1ccc(NC(=O)CC2C(=O)Nc3ccccc3N2CC(=O)N2CCCC2)cc1` (stereo not given), the activation (% of full agonist control) was found to be 30.4% and the activation (% of partial agonist control) was 67.3% (inactive).

Regarding `COc1ccc(C2CC(=O)N3CN(c4ccccc4F)CSC3=C2C#N)cc1OC` (stereo not given), the activation (% of full agonist control) worked out at 29.2% and the activation (% of partial agonist control) is 64.7% (inactive).

For the compound `COc1cc2c(C(=O)N3CCN(c4ccccc4F)CC3)cn(C)c(=O)c2cc1OC`, the activation (% of full agonist control) came out at 24.1% and the activation (% of partial agonist control) was 53.4% (inactive).

For `CCOc1ccc2nc(N3C(=O)C(O)=C(C(=O)c4ccco4)C3c3ccco3)sc2c1` (stereo not given), the activation (% of full agonist control) was 38.5% and the activation (% of partial agonist control) is 85.2% (active).

`CC1Cc2cc(/C(O)=C3/C(=O)C(=O)N(CCN4CCOCC4)C3c3ccc(N(C)C)cc3)ccc2O1` (stereo not given): the activation (% of full agonist control) was 29.1% and the activation (% of partial agonist control) is 64.3% (inactive).

Take `O=C(O)COc1ccccc1/C=C1\SC(=S)N(NC(=O)c2ccccc2O)C1=O`: the activation (% of full agonist control) is 41.4% and the activation (% of partial agonist control) was 91.7% (active).

Regarding `CC(Oc1cccc(Cl)c1)C(=O)Nc1cc(S(=O)(=O)N2CCOCC2)ccc1N1CCCC1` (stereo not given), the activation (% of full agonist control) amounted to 35.3% and the activation (% of partial agonist control) is 78.1% (inactive).

As for `COc1ccc(N2C(=O)C(=O)/C(=C(/O)c3ccc(C)cc3)C2c2cccnc2)cc1` (stereo not given), the activation (% of full agonist control) was determined as 28.8% and the activation (% of partial agonist control) is 63.8% (inactive).

Consider `Cc1ccc(C(=O)NCc2cccc(C(F)(F)F)c2)cc1S(=O)(=O)N1CCCCC1`, for which the activation (% of full agonist control) turned out to be 25.6% and the activation (% of partial agonist control) was 56.7% (inactive).

In the case of `COc1cccc(C2/C(=C(/O)c3ccccc3)C(=O)C(=O)N2Cc2ccco2)c1` (stereo not given), the activation (% of full agonist control) stood at 35.3% and the activation (% of partial agonist control) was 78.2% (inactive).

With `COc1cc(C(CC(=O)Nc2cccc(C)n2)N2Cc3ccccc3C2=O)cc(OC)c1OC` (stereo not given), the activation (% of full agonist control) amounted to 29.1% and the activation (% of partial agonist control) was 64.3% (inactive).

As to `Nc1ccc(-n2c(N)c(C(=O)NCc3ccc4c(c3)OCO4)c3nc4ccccc4nc32)cc1`, the activation (% of full agonist control) was 26.3% and the activation (% of partial agonist control) was 58.3% (inactive).

Take `CC(C)C[C@H](NC(=O)N1CC(=O)Nc2ccccc21)C(=O)N[C@@H](Cc1c[nH]c2ccccc12)C(=O)O`: the activation (% of full agonist control) amounted to 31.3% and the activation (% of partial agonist control) is 69.4% (inactive).
